The sample as a whole holds a higher share of the strongest signals than the screen did.
What was measured:
Test in all cases: glycan array binding signal (z-score within array); higher = stronger binding
Settings in all cases: glycan notation: IUPAC condensed, linker removed
[1] = test system: Kdn(a2-3)Gal(b1-4)GlcNAc
Summary of the method: (§1)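 From the Consortium for Functional Glycomics database, 3228 arrays were curated, keeping only those whose protein sequence was available. Binding is given as a within-array Z-score averaged across arrays sharing a protein sequence and across linkers. Negative Z-scores can be read as non-binding.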

[2] = test system: Man(a1-2)Man(a1-6)[Man(a1-3)]Man(a1-6)[Man(a1-2)Man(a1-2)Man(a1-3)]Man(b1-4)GlcNAc(b1-4)GlcNAc
Summary of the method: as §1

[3] = test system: Man(a1-2)Man(a1-3)Man
Summary of the method: as §1

[4] = test system: Man(a1-2)Man(a1-2)Man(a1-3)Man
Summary of the method: as §1

[5] = test system: Man(a1-3)[Man(a1-6)]Man(a1-6)[Man(a1-2)Man(a1-3)]Man(b1-4)GlcNAc(b1-4)GlcNAc
Summary of the method: as §1

[6] = test system: Man(a1-3)[Man(a1-6)]Man
Summary of the method: as §1

[7] = test system: Man(a1-2)Man(a1-3)[Man(a1-2)Man(a1-6)]Man
Summary of the method: as §1

[8] = test system: Man(b1-4)GlcNAc
Summary of the method: as §1

[9] = test system: MurNAc(b1-4)GlcNAc
Summary of the method: as §1

[10] = test system: Neu5Ac(a2-3)Gal(b1-3)GlcNAc(b1-2)Man(a1-3)[GlcNAc(b1-4)][Neu5Ac(a2-3)Gal(b1-3)GlcNAc(b1-2)Man(a1-6)]Man(b1-4)GlcNAc(b1-4)GlcNAc
Summary of the method: as §1

[11] = test system: Man(a1-2)Man(a1-3)[Man(a1-2)Man(a1-6)]Man(a1-6)[Man(a1-2)Man(a1-2)Man(a1-3)]Man(b1-4)GlcNAc(b1-4)GlcNAc
Summary of the method: as §1

[12] = test system: Man(a1-2)Man(a1-2)Man(a1-6)[Man(a1-3)]Man
Summary of the method: as §1

[13] = test system: Man(a1-2)Man(a1-3)[Man(a1-2)Man(a1-6)]Man(a1-6)[Man(a1-2)Man(a1-2)Man(a1-3)]Man
Summary of the method: as §1

[14] = test system: Man(a1-2)Man(a1-3)[Man(a1-6)]Man(a1-6)[Man(a1-2)Man(a1-3)]Man(b1-4)GlcNAc(b1-4)GlcNAc
Summary of the method: as §1

[15] = test system: Man(a1-2)Man(a1-6)[Man(a1-3)]Man(a1-6)[Man(a1-2)Man(a1-2)Man(a1-3)]Man
Summary of the method: as §1

[16] = test system: Man(a1-3)[Man(a1-6)]Man(b1-4)GlcNAc(b1-4)[Fuc(a1-6)]GlcNAc
Summary of the method: as §1

[17] = test system: Neu5Ac(a2-3)Gal(b1-3)GalNAc(b1-4)[Neu5Ac(a2-3)]Gal(b1-4)Glc
Summary of the method: as §1

[18] = test system: Neu5Ac(a2-3)Gal(b1-3)GalNAc(b1-4)[Neu5Ac(a2-8)Neu5Ac(a2-3)]Gal(b1-4)Glc
Summary of the method: as §1

[19] = test system: Neu5Ac(a2-3)Gal(b1-3)GlcNAc(b1-3)Gal(b1-3)GlcNAc
Summary of the method: as §1

[20] = test system: Neu5Ac(a2-3)Gal(b1-3)GalNAc
Summary of the method: as §1

## SiiE (Salmonella typhimurium), A0A0H3NVH0
[1]
  glycan array binding signal (z-score): 2.58
[2]
  glycan array binding signal (z-score): -0.297

## BambL (Burhholderia ambifaria), Q0B4G1
[3]
  glycan array binding signal (z-score): -0.316

## Wza (Escherichia coli), P0A930
[4]
  glycan array binding signal (z-score): 2.8
[5]
  glycan array binding signal (z-score): 0.776
[6]
  glycan array binding signal (z-score): 1.81

## LcI (Legionella pneumophila)
[7]
  glycan array binding signal (z-score): -0.584
[8]
  glycan array binding signal (z-score): 0.079
[9]
  glycan array binding signal (z-score): 0.332
[10]
  glycan array binding signal (z-score): -0.429

## SpGH101 (Streptococcus pneumoniae), Q8DR60
[3]
  glycan array binding signal (z-score): -0.182
[11]
  glycan array binding signal (z-score): -0.2

## Actinohivin (Actinomycete K97)
[4]
  glycan array binding signal (z-score): 3.74
[12]
  glycan array binding signal (z-score): 16.1
[3]
  glycan array binding signal (z-score): 1.82
[11]
  glycan array binding signal (z-score): 3.83
[13]
  glycan array binding signal (z-score): 12.4
[7]
  glycan array binding signal (z-score): 1.78
[14]
  glycan array binding signal (z-score): 3.51
[2]
  glycan array binding signal (z-score): 6.4
[15]
  glycan array binding signal (z-score): 8.54

## Epa22
[16]
  glycan array binding signal (z-score): -0.324

## AgI/II Vhelical-GFP (Streptococcus mutans)
[17]
  glycan array binding signal (z-score): 0.244
[18]
  glycan array binding signal (z-score): -0.256
[10]
  glycan array binding signal (z-score): 1.2

## AgI/IIC123-GFP (Streptococcus mutans)
[4]
  glycan array binding signal (z-score): -0.465
[7]
  glycan array binding signal (z-score): 0.368
[5]
  glycan array binding signal (z-score): -0.159
[10]
  glycan array binding signal (z-score): -0.265
[19]
  glycan array binding signal (z-score): -0.456

## GspB (Streptococcus gordonii), Q939N5
[20]
  glycan array binding signal (z-score): 4.52

From the supplement of paper PMC8728848
